Most compounds without a hit are left out; they make up all but 2% or so of the library.
VCAM1 TNFa inh = inhibitors of TNFa-induced VCAM1 expression, primary screen, imaging, HUVEC, TNFa stimulus, immunofluorescence; HUVEC TNFa-induced VCAM-1 immunofluorescence, high-content imaging; inhibition, % at 2 µM; 95,000 compounds, 0.48% hits; AID 802, 2007;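 active = inhibition above the batch mean plus 3 SD, with images confirmed as a hit by eye, cut at about 37% in these data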
TNFa cytotox = cytotoxicity in TNFa-stimulated HUVEC, primary screen, cytotoxicity control for VCAM1 expression modulator project, imaging, Hoechst nuclei count; 93,000 compounds, 0.17% hits; cell count reduction, % at 2 µM; HUVEC TNFalpha-stimulated, Hoechst cell count; AID 848, 2007;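 active = cell count reduction exceeding the screen mean by over 5 SD, scaled to untreated wells per plate, cut at about 78% in these data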;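 also: cells counted after 24 h of TNF alpha exposure following the 1 h pretreatment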
PLAP act = PLAP enzyme activators, biochemical, luminescence, HTS; Alkaline phosphatase, placental type (Homo sapiens), P05187; purified PLAP enzyme, luminescent substrate read-out; stronger effect = higher value; activation fold at 20 µM; 96,000 compounds, 1.2% hits; in the data active = activation fold above about 2
Target sequence (P05187 whole entry, looked up): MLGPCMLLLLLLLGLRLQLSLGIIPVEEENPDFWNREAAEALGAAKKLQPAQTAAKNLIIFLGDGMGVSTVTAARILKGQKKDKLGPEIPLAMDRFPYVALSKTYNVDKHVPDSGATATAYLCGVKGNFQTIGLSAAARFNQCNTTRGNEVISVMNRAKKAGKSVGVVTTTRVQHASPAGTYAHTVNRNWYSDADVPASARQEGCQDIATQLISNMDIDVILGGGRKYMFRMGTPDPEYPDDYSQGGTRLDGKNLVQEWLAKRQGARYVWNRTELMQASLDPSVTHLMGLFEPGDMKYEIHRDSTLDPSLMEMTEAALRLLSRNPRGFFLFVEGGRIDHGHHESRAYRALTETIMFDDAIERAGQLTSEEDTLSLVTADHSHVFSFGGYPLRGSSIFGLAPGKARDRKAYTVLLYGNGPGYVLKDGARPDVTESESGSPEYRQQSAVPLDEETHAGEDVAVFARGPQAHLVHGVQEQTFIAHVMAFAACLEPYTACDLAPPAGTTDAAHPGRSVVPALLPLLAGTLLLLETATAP
F-actin modifier = modifiers of F-actin cytoskeleton organization, primary screen, imaging, HUVEC, phalloidin staining, high-content imaging; inhibition, % at 2 µM; 91,000 compounds, 0.18% hits; HUVEC TNFa F-actin phalloidin imaging;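 active = inhibition above the batch mean plus 3 SD and confirmed as a hit by visual image inspection, cut at about 30% in these data, passing the limit was not always enough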
E-sel TNF inh = E-selectin induction blockers in HUVEC – imaging, immunofluorescence, high content, primary screen | HUVEC TNFa-induced E-selectin immunofluorescence | inhibition, % at 2 µM | 120,000 compounds, 0.71% hits | AID 1246, 2008;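 active = inhibition above the batch mean plus 3 SD, and confirmed as a hit on visual image review, cut at about 43% in these data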
Numbers stand for hits.

Results for COc1ccc(-c2n[nH]c(C(F)(F)F)c2-c2cc3ccccc3o2)c(O)c1 ?
VCAM1 TNFa inh: inactive; TNFa cytotox: inactive; PLAP act: 2; E-sel TNF inh: 43

What do the screens show for `COc1cc(C2c3c(n[nH]c3C)C(=O)N2c2ccc(Br)cc2)ccc1O` (centres undefined)?
VCAM1 TNFa inh: inactive; TNFa cytotox: inactive; PLAP act: inactive; F-actin modifier: inactive; E-sel TNF inh: inactive

Results for Nc1ccc(Br)cc1-c1nc2ccccc2[nH]c1=O ?
E-sel TNF inh: 100

How did NC1=NC2(CCCCC2)n2c(nc3ccccc32)N1 do in these assays?
VCAM1 TNFa inh: inactive; TNFa cytotox: inactive; PLAP act: inactive; F-actin modifier: inactive; E-sel TNF inh: inactive

What do the screens show for `C=CCN1CCN(C(c2cc(OC)ccc2OC)c2nnnn2CC2CCCO2)CC1` (centres undefined)?
VCAM1 TNFa inh: inactive; TNFa cytotox: inactive; PLAP act: inactive; F-actin modifier: inactive; E-sel TNF inh: 71

Results for Cc1ccc(NC(=O)CN(C)C(=O)/C=C/c2cccc(F)c2)cc1 ?
E-sel TNF inh: inactive

Results for CCCCn1c(=O)[nH]c(=O)c2c1nc(-c1ccccc1F)n2Cc1ccccc1OC ?
E-sel TNF inh: inactive

What do the screens show for `COc1ccccc1CN1CC(C(=O)NCc2cccnc2)CC1=O` (centres undefined)?
VCAM1 TNFa inh: inactive; TNFa cytotox: inactive; PLAP act: inactive; F-actin modifier: inactive; E-sel TNF inh: inactive

How did CCCSc1n[nH]c(NC(C)=O)n1 do in these assays?
PLAP act: inactive

Results for Nc1ccc2c(c1)N1CCN=C1S2 ?
VCAM1 TNFa inh: inactive; TNFa cytotox: inactive; PLAP act: inactive; F-actin modifier: inactive; E-sel TNF inh: 72.8

What do the screens show for `Cc1ccc(-c2nc(NC(=O)c3nn(C)cc3[N+](=O)[O-])sc2C)cc1`?
VCAM1 TNFa inh: 91.7; TNFa cytotox: inactive; PLAP act: inactive; F-actin modifier: inactive; E-sel TNF inh: 87.0

Results for Cn1cccc1CC(=O)N/N=C/C=C/c1ccco1 ?
E-sel TNF inh: inactive

How did CCCCOc1ccc(-c2nnn(C(C)C(=O)OCC)n2)cc1 (centres undefined) do in these assays?
VCAM1 TNFa inh: inactive; TNFa cytotox: inactive; PLAP act: inactive; F-actin modifier: inactive; E-sel TNF inh: 66

Results for COc1ccc(CNC(=O)c2ccc(CNc3c(NC4CCCCC4)c(=O)c3=O)cc2)cc1 ?
E-sel TNF inh: inactive

What do the screens show for `CCOc1ccc(C(=O)C(c2ccccc2)N2CCOCC2)cc1` (centres undefined)?
VCAM1 TNFa inh: 76; TNFa cytotox: inactive; PLAP act: inactive; F-actin modifier: inactive

How did Cc1ccc(C)c(NC(=S)c2ccccn2)c1 do in these assays?
VCAM1 TNFa inh: inactive; TNFa cytotox: inactive; PLAP act: inactive; F-actin modifier: inactive; E-sel TNF inh: inactive

Results for COc1cc(NC(=O)Cc2nn(C)c(=O)c3ccccc23)cc(OC)c1OC ?
VCAM1 TNFa inh: inactive; TNFa cytotox: inactive; F-actin modifier: inactive; E-sel TNF inh: 50.1

What do the screens show for `OCc1nc2ccccc2n1C/C=C/c1ccccc1`?
VCAM1 TNFa inh: inactive; TNFa cytotox: inactive; PLAP act: 2; F-actin modifier: inactive; E-sel TNF inh: inactive

What do the screens show for `COC(=O)Cc1[nH]nc2c1C(c1cccc(OC)c1OC)C(C#N)=C(N)O2` (centres undefined)?
PLAP act: 2; E-sel TNF inh: inactive

Results for O=C1CC(c2ccccc2)n2nc(NS(=O)(=O)c3ccccc3)nc2N1 (centres undefined) ?
VCAM1 TNFa inh: inactive; TNFa cytotox: inactive; PLAP act: 2; F-actin modifier: inactive

Results for Cc1oc2c(C)c(O)ccc2c(=O)c1-c1cnn(-c2ccccc2)c1 ?
VCAM1 TNFa inh: inactive; TNFa cytotox: inactive; PLAP act: inactive; F-actin modifier: inactive; E-sel TNF inh: 59

What do the screens show for `CCNC(=S)NNC(=O)c1ccc(OC(F)F)cc1`?
VCAM1 TNFa inh: inactive; TNFa cytotox: inactive; PLAP act: 2.3; F-actin modifier: inactive; E-sel TNF inh: inactive

What do the screens show for `Cc1cc(NC(=O)CSc2n[nH]c(N)n2)no1`?
E-sel TNF inh: 67.0

Results for CCC(C)[C@H](N)c1nnc(SCC(=O)Nc2cccc(Cl)c2)o1 (some centres undefined) ?
VCAM1 TNFa inh: inactive; TNFa cytotox: inactive; PLAP act: 2.5; E-sel TNF inh: inactive

What do the screens show for `NC1=NC2(CCC(c3ccccc3)CC2)n2c(nc3ccccc32)N1` (centres undefined)?
VCAM1 TNFa inh: inactive; TNFa cytotox: inactive; PLAP act: 2.8; F-actin modifier: inactive

Results for COCc1cc(=O)[nH]c(Nc2nc3ccccc3o2)n1 ?
VCAM1 TNFa inh: inactive; TNFa cytotox: inactive; PLAP act: inactive; F-actin modifier: inactive; E-sel TNF inh: inactive

What do the screens show for `O=C(Nc1cccn2ncnc12)c1ccc(Cl)cc1`?
VCAM1 TNFa inh: inactive; TNFa cytotox: inactive; PLAP act: inactive; F-actin modifier: inactive; E-sel TNF inh: 43.1

What do the screens show for `Cc1cc(N2CCCCC2)nc(NCc2ccccc2)n1`?
VCAM1 TNFa inh: inactive; TNFa cytotox: inactive; PLAP act: inactive; F-actin modifier: inactive; E-sel TNF inh: 72

What do the screens show for `Cc1ccc(C(=O)NCCCn2ccnc2)cn1`?
VCAM1 TNFa inh: inactive; TNFa cytotox: inactive; PLAP act: inactive; F-actin modifier: 30; E-sel TNF inh: inactive

Results for COc1cc(C(=O)Oc2c(CN3CCOCC3)cc(Cl)c3cccnc23)cc(OC)c1OC ?
VCAM1 TNFa inh: inactive; TNFa cytotox: inactive; PLAP act: 2; F-actin modifier: inactive; E-sel TNF inh: inactive

What do the screens show for `COc1ccc2nc(NC(=O)CN(C)S(=O)(=O)c3cccs3)sc2c1`?
VCAM1 TNFa inh: inactive; TNFa cytotox: inactive; PLAP act: inactive; F-actin modifier: inactive

How did O=C(Cc1ccccc1)NCc1ccncc1 do in these assays?
E-sel TNF inh: inactive

How did CCCc1cc(-c2[nH]ncc2-c2ccc3c(c2)OCCCO3)c(O)cc1O do in these assays?
VCAM1 TNFa inh: inactive; TNFa cytotox: inactive; PLAP act: 2.6; F-actin modifier: inactive; E-sel TNF inh: inactive

How did Cc1cc(NC(=O)C2CC=CCC2C(=O)O)no1 (centres undefined) do in these assays?
VCAM1 TNFa inh: inactive; TNFa cytotox: inactive; PLAP act: inactive; F-actin modifier: inactive; E-sel TNF inh: inactive

What do the screens show for `COc1ccc(N2CCN(C(=O)CSc3nnc4c(C)cc5c(C)cc(C)cc5n34)CC2)cc1`?
VCAM1 TNFa inh: inactive; TNFa cytotox: inactive; PLAP act: inactive; F-actin modifier: inactive; E-sel TNF inh: inactive

What do the screens show for `CCN(C(=O)CSc1nc2ccccc2n1CCc1ccccc1)C1CCS(=O)(=O)C1` (centres undefined)?
VCAM1 TNFa inh: inactive; TNFa cytotox: inactive; PLAP act: 2.4; F-actin modifier: inactive; E-sel TNF inh: inactive

High-throughput results from PubChem BioAssay.
